Compound activity from PubChem.
Hits are enriched below; roughly 3.6% of the tested compounds scored in any of these assays.
FAS-TE inh: inhibitors of human fatty acid synthase thioesterase domain | inhibition, % at 15 µM | hit rate 0.67% among 360,000 | P49327 | recombinant FAS-TE, OMFH fluorogenic substrate, fluorescence endpoint | AID 602261;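 active means compounds whose normalised, plate-corrected inhibition of enzyme fluorescence in the single-dose primary screen is 50% or more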;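 further: 0% = DMSO with enzyme and 100% = substrate without enzyme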
CendR NRP1 mod: modulators of CendR peptide binding to human neuropilin-1 | O14786 | hit rate 0.85% among 360,000 | AID 602438 | FAM-RPARPAR peptide binding to NRP-1, fluorescence polarization | inhibition, % at 25 µM;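 active means inhibition or corrected inhibition above about 18%, plus a signal ratio from 0.5 to 1.5, limit read from the data, passing the limit was not always enough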
Myeloid diff MLP: promotes myeloid progenitor differentiation; calls only at 10 µM; hit rate 1% among 360,000; ER-HoxA9 myeloid progenitors, lysozyme-GFP differentiation, flow cytometry;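 active means normalized GFP-positive differentiation at or above the plate's own cutoff, the solvent-only control mean plus 3 SD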;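 further: cells exposed to compound for four days before flow analysis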
CRFBP-R2 block: antagonists of CRF-binding protein/CRF-R2 receptor complex. HEK293 CRF-R2/CRF-BP, CRF-induced calcium fluorescence. inhibition, % at 11.8 µM. hit rate 0.59% among 350,000;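 active means inhibition of the ligand-induced calcium signal above about 50% at the single tested concentration, limit read from the data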
NadD inh: NadD (S. aureus) enzyme inhibition. purified NadD enzyme, colorimetric absorbance read-out. inhibition, % at 20 µM. hit rate 0.78% among 360,000. AID 602399; in the data active means inhibition above about 26%
* marks the source's active call; other numbers are inactive results.

O=C(NCCc1ccccc1)c1ccc(Br)o1 was read as FAS-TE inh -8, CendR NRP1 mod 24*, Myeloid diff MLP inactive, CRFBP-R2 block 1 and NadD inh -9.
`Cc1ccc(C(=O)C2CCN(CC(=O)N3CCN(c4ccc(F)cc4)CC3)CC2)cc1` gave FAS-TE inh -1, CendR NRP1 mod -13, Myeloid diff MLP inactive, CRFBP-R2 block 2 and NadD inh 5.
Screening CC1CCCCC12NC(=O)N(CC(=O)OCc1cccc(F)c1)C2=O (stereo not drawn) returned FAS-TE inh -3, CendR NRP1 mod -6, Myeloid diff MLP inactive, CRFBP-R2 block -18 and NadD inh -4.
Screening CCOC(=O)C1(Cc2cccc(F)c2)CCN(Cc2nc(CC)[nH]c2C)CC1 returned FAS-TE inh -14, CendR NRP1 mod -182, Myeloid diff MLP active, CRFBP-R2 block -10 and NadD inh 12.
For CCCCCC(=O)N1C[C@@H](n2cc(-c3ccc(F)cc3)nn2)[C@H](O)C[C@@H]1c1ccc(Cl)cc1 the results were FAS-TE inh 47, CendR NRP1 mod -6, Myeloid diff MLP inactive, CRFBP-R2 block 13 and NadD inh 1.
CC1CC(C)CN(S(=O)(=O)c2ccc(C(=O)NNC(=O)c3ccccc3F)cc2)C1 (stereo not drawn) was read as FAS-TE inh -2, CendR NRP1 mod 5, Myeloid diff MLP inactive, CRFBP-R2 block -12 and NadD inh -2.
`COC1OC(COCc2ccccc2)C(N)C(OCc2ccccc2)C1OCc1ccccc1` (stereo not drawn) gave FAS-TE inh 4, CendR NRP1 mod 5, Myeloid diff MLP inactive, CRFBP-R2 block -8 and NadD inh -6.
`CCS(=O)(=O)c1ccc(C=NNc2nc3ccccc3o2)cc1` gave FAS-TE inh 4, CendR NRP1 mod 18*, Myeloid diff MLP inactive, CRFBP-R2 block -5 and NadD inh -3.
For CCc1ccc(C(=O)N2CCN(c3ccc(NC(=O)c4cccnc4)cc3)CC2)cc1 the results were FAS-TE inh -4, CendR NRP1 mod 8, Myeloid diff MLP inactive, CRFBP-R2 block 1 and NadD inh -8.
CC1(C)CC(=O)/C(=C\c2cccc([N+](=O)[O-])c2)C(C)(C)N1 was read as FAS-TE inh -2, CendR NRP1 mod 31*, Myeloid diff MLP inactive, CRFBP-R2 block -5 and NadD inh 5.
COCCN1Cc2cccc(C(=O)Nc3ccc(S(=O)(=O)N4CCCCC4)cc3)c2C1=O was read as FAS-TE inh 16, CendR NRP1 mod 1, Myeloid diff MLP active, CRFBP-R2 block -4 and NadD inh -6.
CC(C)(C)C(=O)N1CCN(c2nc3ccc(Br)cc3s2)CC1 was read as FAS-TE inh 2, CendR NRP1 mod 2, Myeloid diff MLP active, CRFBP-R2 block -2 and NadD inh 3.
CCCn1nc(C(=O)Nc2cccc(S(=O)(=O)N3CCOCC3)c2)c2ccccc2c1=O was read as FAS-TE inh 14, CendR NRP1 mod 0, Myeloid diff MLP inactive, CRFBP-R2 block -10 and NadD inh 1.
O=C1C=CC2(O[C@H](c3ccccc3)[C@@H](c3ccccc3)O2)[C@H](Sc2ccccc2O)C1 was read as FAS-TE inh 21, CendR NRP1 mod 9, Myeloid diff MLP active, CRFBP-R2 block -2 and NadD inh 5.
COc1cc(/C=N/NC(=O)C(Cc2c[nH]c3ccccc23)NC(=O)OCC(C)C)cc([N+](=O)[O-])c1O (stereo not drawn) was read as FAS-TE inh 7, CendR NRP1 mod 22, Myeloid diff MLP inactive, CRFBP-R2 block 11 and NadD inh 24.
Cc1sc2nc(CSCC(=O)Nc3ccccc3C#N)[nH]c(=O)c2c1C was read as FAS-TE inh -14, CendR NRP1 mod -53, Myeloid diff MLP active, CRFBP-R2 block 0 and NadD inh 3.
`O=C(c1ccco1)[C@@H]1[C@@H]2C(=O)N(c3ccc(Br)cc3)C(=O)[C@@H]2C2c3ccccc3C=CN21` (stereo partly drawn) gave FAS-TE inh -10, CendR NRP1 mod -42, Myeloid diff MLP inactive, CRFBP-R2 block 39 and NadD inh 32*.
For Nc1nn(S(=O)(=O)c2ccccc2)cc1-c1ccc([N+](=O)[O-])cc1 the results were FAS-TE inh 29, CendR NRP1 mod -15, Myeloid diff MLP inactive, CRFBP-R2 block 50* and NadD inh -7.
Screening COC(=O)c1ccccc1COn1c(=O)c(C)[n+]([O-])c2ccccc21 returned FAS-TE inh -8, CendR NRP1 mod -3, Myeloid diff MLP inactive, CRFBP-R2 block 6 and NadD inh -4.
Screening CC[C@@H]1C(c2cccc(C)c2)=NN(c2ccccc2)[C@H]1C(=O)N1CCOC1=O returned FAS-TE inh 16, CendR NRP1 mod -13, Myeloid diff MLP inactive, CRFBP-R2 block -2 and NadD inh 10.
